Drawing on PubChem BioAssay (Tox21), this text covers Potency for 30 compounds.

Experiment [1] is described as follows: qHTS assay to identify small molecule antagonists of the estrogen related receptor (ERR) signaling pathway (AID 1224819; further: nearly all actives have a fitted effect of over 50% in size). Summed up:
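LOPAC library screened for antagonism as reduced One-Glo luminescence in ERR reporter cells (2,000/well). Compounds were added after 6 h pre-incubation and left 18 h at 37C; reading followed a 30 min room-temperature reagent step.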
On the technique in general: qHTS replaces the single test concentration by a dilution series.

The nature of experiment [2]: qHTS assay to identify small molecule agonists of the estrogen related receptor (ERR) signaling pathway (AID 1224820). Summed up:
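Following a 6 h settling period, 2,000 ERR cells per well receive DMSO-dissolved compounds by pin tool and incubate 18 h at 37 C; agonist activity is scored from One-Glo luminescence read 30 min post-addition.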

Experiment [3] deals with estrogen-related receptor alpha (ERRalpha) with PGC-1alpha coactivator, human. In words: qHTS assay to identify small molecule antagonists of the estrogen related receptor signaling pathway with the pleiotropic PPARgamma coactivator (PGC) (AID 1224821; calls by dose curve; further: nearly all actives have a fitted effect of over 50% in size). The gist of the method:
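Screening used NTP's PGC/ERR cells, dosed via pin tool with compound in DMSO alongside positive and negative controls. After 18 h at 37 C, One-Glo reagent sat 30 min at room temperature before luminescence detection.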

The nature of experiment [4]: qHTS assay to identify small molecule antagonists of the estrogen related receptor signaling pathway with the pleiotropic PPARgamma coactivator (PGC) cell viability counter screen (AID 1224822). The gist of the method: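 Viability counter-screen read by fluorescence intensity after 30 min with CellTiter-Fluor at 37 C; PGC/ERR reporter cells were exposed to compounds for 17.5 h at 37 C following a 6 h preincubation.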

Experiment [5] can be described thus: qHTS assay to identify small molecule agonists of the estrogen related receptor signaling pathway with the pleiotropic PPARgamma coactivator (PGC) (AID 1224823). Summed up: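 In this quantitative high-throughput screen, an 18 h, 37 C treatment of PGC/ERR cells with compounds in DMSO preceded a One-Glo luminescence read taken after 30 min at room temperature.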

Records with an inconclusive call do not appear. Values without a mark were called inactive. Calls of active or inactive are those of the source. Unless noted, the call rests on the fitted dose curve; in most records, active means well fitted curve in the direction sought with a large enough effect in the repeat runs; inconclusive means weak or mixed curves; inactive means no such curve, though single readings can be large; an effect the other way counts as inactive or inconclusive.
Potency means the concentration at half of the fitted maximal effect.

Regarding `CCCCC[C@H](CC(=O)NO)C(=O)N[C@H](C(=O)N1CCC[C@H]1CO)C(C)C`, the Potency was 5.11 µM (active) in experiment [1] and 10.2 µM (active) in experiment [3]. Further, the Potency entry in experiment [2], in experiment [4] and in experiment [5] was “inactive” throughout.

On to `O=C(c1ccc(Cl)cc1)N1CCN(c2ccc([N+](=O)[O-])c3ncccc23)CC1`, for which the Potency in experiment [1] is 7.5 µM (active). The Potency entry in experiment [2] and in experiment [5] was “inactive” in each case.

Regarding `Oc1cc2c(c(Cl)c1O)CCNCC2c1ccccc1` (stereo unspecified), the Potency in experiment [1] was 8.41 µM (active). Besides, the Potency entry in experiment [2] and in experiment [5] was “inactive” in each case.

As for `O=C1c2ccccc2-c2n[nH]c3cccc1c23`, the Potency in experiment [1] was 26.6 µM (active). The Potency result in experiment [2], in experiment [3] and in experiment [5] was “inactive” in each case.

With `O=Nc1c(-c2c(O)[nH]c3ccccc23)[nH]c2ccccc12`, the Potency entry in experiment [1] and in experiment [3] was “inactive” in each case. Besides, the Potency was 2.87 µM (active) in experiment [2] and 13.9 µM (active) in experiment [4].

On to `CCCCOC(=O)NS(=O)(=O)c1sc(CC(C)C)cc1-c1ccc(Cn2c(CC)nc3c(C)cc(C)nc32)cc1`, for which the Potency in experiment [1] was 11.9 µM (active). Further, the Potency entry in experiment [2] and in experiment [5] was “inactive” throughout.

For the compound `COc1cc(NS(C)(=O)=O)ccc1Nc1c2ccccc2nc2ccccc12`, the values for the Potency in experiment [1] and in experiment [4] were 0.779 µM (active) and 18.1 µM (active), respectively. Moreover, the Potency entry in experiment [2] is “inactive”.

For `CCCC(=O)NCCc1c2n(c3ccc(OC)cc13)CCCc1ccccc1-2`, the Potency in experiment [1] was 20.3 µM (active). Besides, the Potency result in experiment [2] and in experiment [5] was “inactive” in each case.

Consider `Nc1ncnc2c1c(-c1ccc(Oc3ccccc3)cc1)cn2C1CCCC1`, for which the Potency in experiment [1] was 11.9 µM (active). Besides, the Potency entry in experiment [2], in experiment [3] and in experiment [5] was “inactive” each time.

As to `O=C1c2ccccc2C(=O)c2c(NCCc3ccc(O)cc3)ccc(NCCc3ccc(O)cc3)c21`, the Potency was 18.1 µM (active) in experiment [1] and 11.9 µM (active) in experiment [4]. Moreover, the Potency entry in experiment [2], in experiment [3] and in experiment [5] was “inactive” throughout.

Consider `CN(C)c1cc2c(Nc3ccc4c(cnn4Cc4ccccc4)c3)ncnc2cn1`, for which the Potency in experiment [1] is 13.3 µM (active). In addition, the Potency result in experiment [2] and in experiment [5] was “inactive” in each case.

On to `COc1ccc(C(=O)/C(Cc2cc(OC)c(OC)c(OC)c2)=C(\C(=O)O)c2ccc3c(c2)OCO3)cc1`, for which the Potency in experiment [1] was 10.2 µM (active); in experiment [4], 18.8 µM (active). The Potency entry in experiment [2] and in experiment [5] was “inactive” each time.

For the compound `CC(C)(C)c1ccc(S(=O)(=O)/C=C/C#N)cc1`, the Potency entry in experiment [1], in experiment [2] and in experiment [5] was “inactive” each time.

Regarding `OCC1O[C@H]([S-])C(O)[C@@H](O)[C@@H]1O.[Au+]` (stereo partly specified), the values for the Potency in experiment [1], in experiment [3] and in experiment [4] were 22 µM (active), 5.11 µM (active) and 9.08 µM (active), respectively. Also, the Potency entry in experiment [2] and in experiment [5] was “inactive” throughout.

As for `O=C(O)c1cc([N+](=O)[O-])ccc1NCCCc1ccccc1`, the Potency result in experiment [1], in experiment [2], in experiment [3] and in experiment [5] was “inactive” each time.

`O=[N+]([O-])c1ccc(-c2nc(-c3ccc(F)cc3)c(-c3ccncc3)[nH]2)cc1`: in experiment [1], the Potency is 13.3 µM (active). In addition, in experiment [2], the Potency entry is “inactive”.

As to `NC[C@@H]1O[C@H](C23CC4CC(CC(C4)C2)C3)Cc2c1ccc(O)c2O`, the Potency in experiment [1] is 22.8 µM (active). In addition, the Potency entry in experiment [2], in experiment [3] and in experiment [5] was “inactive” in each case.

Consider `NC(N)=NC(=O)c1nc(Cl)c(N2CCCCCC2)nc1N`, for which the Potency in experiment [1] was 11.9 µM (active). The Potency entry in experiment [2], in experiment [3] and in experiment [5] was “inactive” in each case.

For `Nc1ccc2c3c(cccc13)C(=O)NC2=O`, the Potency entry in experiment [1], in experiment [2], in experiment [3] and in experiment [5] was “inactive” in each case.

Consider `COC1=C(OC)C(=O)c2ccccc2C1=O`, for which the Potency in experiment [1] is 11 µM (active). The Potency result in experiment [2] was “inactive”.

With `Fc1ccc(C(OCCCc2cnc[nH]2)c2ccc(F)cc2)cc1`, the Potency was 13.9 µM (active) in experiment [1] and 10.2 µM (active) in experiment [3]. In addition, the Potency entry in experiment [2] and in experiment [5] was “inactive” throughout.

As for `Cc1ccc(S(=O)(=O)N[C@@H](Cc2ccccc2)C(=O)CCl)cc1`, the Potency result in experiment [1], in experiment [2] and in experiment [5] was “inactive” in each case. For the same compound, in experiment [4], the Potency was 26.6 µM (active).

Turning to `Cc1cc2c(cc1Cl)N(C(=O)Nc1ccc(Oc3cccnc3C)nc1)CC2`, the Potency in experiment [1] was 5.11 µM (active); in experiment [3], 12.8 µM (active). In addition, the Potency entry in experiment [2] and in experiment [5] was “inactive” each time.

Turning to `CN(C)c1ccc(/C=C2\C(=O)Nc3ccccc32)cc1`, the Potency entry in experiment [1] and in experiment [3] was “inactive” each time. In addition, the Potency in experiment [2] is 3.35 µM (active); in experiment [5], 3.1 µM (active).

With `O=C1NC(=O)c2cc(Nc3ccccc3)c(Nc3ccccc3)cc21`, the figures for the Potency in experiment [1] and in experiment [3] were 10.2 µM (active) and 20.3 µM (active), respectively. Also, the Potency result in experiment [2] and in experiment [5] was “inactive” each time.

`Cc1cccc(-c2[nH]c(C(C)(C)C)nc2-c2ccc3nccnc3c2)n1`: the Potency in experiment [1] was 10.2 µM (active); in experiment [3], 6.94 µM (active); in experiment [4] it was 8.1 µM (active). In addition, the Potency result in experiment [2] and in experiment [5] was “inactive” each time.

As for `COc1ccc(/C=C2\COc3ccc(C)cc3C2=O)cc1O`, the Potency entry in experiment [1], in experiment [3] and in experiment [4] was “inactive” each time. Besides, the Potency in experiment [2] was 1.19 µM (active).

For the compound `CCc1ccc(/C=C2/SC(=S)NC2=O)cc1`, the Potency result in experiment [1] and in experiment [5] was “inactive” each time.

Turning to `Cc1ccc(S(=O)(=O)/C=C/C#N)cc1`, the Potency result in experiment [1] and in experiment [3] was “inactive” each time. Further, the Potency in experiment [2] is 17.4 µM (active); in experiment [5], 15.5 µM (active).

Regarding `CCN(CC)CCOc1ccc(Nc2ncc3cc(-c4c(Cl)cccc4Cl)c(=O)n(C)c3n2)cc1`, the figures for the Potency in experiment [1] and in experiment [4] were 9.08 µM (active) and 1.74 µM (active), respectively. The Potency entry in experiment [2] and in experiment [3] was “inactive” each time.
